This is an account of results in article PMC12136788.

Whole data set: some 5,800 sequences, median “enrichment r” near 0.68, cut for the highest 2% near 11. The entries come from a sample that favours the highest values as a whole.

First the molecules themselves.
T1: UNK ZnF1-6 (called full-length) (human, UniProt Q9C0B0 30-357)
T1 sequence: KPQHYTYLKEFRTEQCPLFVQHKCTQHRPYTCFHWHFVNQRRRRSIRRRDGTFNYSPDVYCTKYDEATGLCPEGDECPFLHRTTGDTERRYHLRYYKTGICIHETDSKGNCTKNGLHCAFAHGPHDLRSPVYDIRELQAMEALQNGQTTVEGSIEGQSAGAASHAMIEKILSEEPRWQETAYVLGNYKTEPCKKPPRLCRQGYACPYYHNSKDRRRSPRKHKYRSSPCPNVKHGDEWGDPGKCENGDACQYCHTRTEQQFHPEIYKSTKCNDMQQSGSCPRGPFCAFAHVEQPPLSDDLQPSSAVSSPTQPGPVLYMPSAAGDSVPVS

B1: chr16:785952:786377:-|CDS|ENSG00000007376|control|control|control (ssRNA)
RNA: GGGAGUUCUACAGUCCGACGAUCCAGUCGCUGGACCAGCUCGUGCAGGCCUUACGGGCCACCCCCGACCCUGACCCCGAGGAUAGGGGCCCCAGGCCAGGCAGCCCCUCCGCACUCCUGCCUGGGCCCGGCCGGCCUCCUCCACAACAGAGGAUUGAGCAUCA
B2: chr1:162783069:162783171:+|3pUTR|ENSG00000162733|unk|FALSE|unique (ssRNA)
RNA: GGGAGUUCUACAGUCCGACGAUCUGAAAGUAGUUCAAAUUUGAAUUAGAAGAAUGAAGCUAGGACUUAUUUGGAAAAGGAGAUAGAAAAAAAAUGAUCAGAAACUGUGGGGCCUUAUUACCUUUGCAGUAAGUUAUCUUCUUCCAACAGAGGAUUGAGCAUCA
B3: chr15:64957256:64957357:+|3pUTR|ENSG00000166839|msi1|FALSE|unique (ssRNA)
RNA: GGGAGUUCUACAGUCCGACGAUCGCUGGAAAAUUGAAACAUAAUUUCACAAUUAUUCCUUUUUCCACCUUAAAUAAUAAGAGUAGAAUACUUUCUGUGUUUUUAUCUUAUACACAUGAAUAAAUGCUAUGGCUUAUCACAGUUCAACAGAGGAUUGAGCAUCA
B4: ENSG00000114744:stop:overlap|stop_codon|ENSG00000114744|stop_codon|NA|stop_codon (ssRNA)
RNA: GGGAGUUCUACAGUCCGACGAUCAACAAGCAUUGGAAGAGAUGAAGACAAAUCACUGUAGGAGAGUUGUUCGCAACAUCAAGUAGUACCAGUUUUAAGGUUUUAAUUCAUUUGAAUCACUUAUGAAUUGAUGAUAUACAGCAACAACAGAGGAUUGAGCAUCA
B5: ENSG00000066855:stop:overlap|stop_codon|ENSG00000066855|stop_codon|NA|stop_codon (ssRNA)
RNA: GGGAGUUCUACAGUCCGACGAUCGAGUGUUGUCCCUUCCAGCUGGCUUUAUUCAGCCCCACGUGUCCAAGCAUUGUCUGGGAUAGCCUUGUAUUGGAAAACCUGGCCCAUUCUGUAAAUAAAGGCUCCACUAGAAAAGACUCGCAACAGAGGAUUGAGCAUCA
B6: chr1:184691659:184691688:-|3pUTR|ENSG00000116406|msi1_unk|FALSE|overlapping (ssRNA)
RNA: GGGAGUUCUACAGUCCGACGAUCCUCCAACGUUGUAAUUACAACUCUACAUUCAUUUACUUACUUGACAUACUGCCACAAAGUAGUUUUUGAGUUCAUUAAAAAUUCCAAAGGCAUUAGUUGUUUUUUUUUUUUUUAGUGUUUCAACAGAGGAUUGAGCAUCA
B7: chr15:93027272:93027374:+|3pUTR|ENSG00000173575|unk|total|mutant (ssRNA)
RNA: GGGAGUUCUACAGUCCGACGAUCCCAGGAAUCUGUGAGGAUGGUAUUCCCUGGAGUCUGGCUUUGAAAGAUUUCAUUGUUGGCCGAAAUAACAGGUUGAGAAAGAGGGAGUCCGCAUCACCUAAAACCUGCACGUGAACAAGGCAACAGAGGAUUGAGCAUCA
B8: ENSG00000141127:stop:overlap|stop_codon|ENSG00000141127|stop_codon|NA|stop_codon (ssRNA)
RNA: GGGAGUUCUACAGUCCGACGAUCAUUCAUCAUGUAUGGAGCUAUCAAAGAAAAUUGCAGACUUUUUCCCCCUUUCUCUUCUCUAGGCGGCUAGGGGUGGAGAUGGGCAAAGUGCAGGUUUACCAGGAACCUAACAGAGAAACACAACAGAGGAUUGAGCAUCA
B9: chr22:31279490:31279591:+|3pUTR|ENSG00000182541|msi1|total|mutant (ssRNA)
RNA: GGGAGUUCUACAGUCCGACGAUCAGCAGCUUGGGCUGGGAAGAGGUGGUGGCAGAGUCUCAAAGCUGAGAUGCUGAGAGAGACCGCUCCCUGAGCUGGGCCAUCUGACUUCUACCUCCCAUGUUUGCUCUCCCAACUCAUCCGCAACAGAGGAUUGAGCAUCA
B10: chr5:43295829:43295944:-|CDS|ENSG00000112972|unk|total|mutant (ssRNA)
RNA: GGGAGUUCUACAGUCCGACGAUCAAUAUCCCCGCUUUAUUCUAAAGUCAAACUUUAAAAUUUCAUGGCUUAUAUGAAUUUCACCGUUUCCUUGGACUUCUCUUUCAGAGGGAAAUGAUAAAGAUUUUACCUUGAAUGAUUUUGCAACAGAGGAUUGAGCAUCA
B11: chr12:76028505:76028606:-|3pUTR|ENSG00000139289|msi1|total|mutant (ssRNA)
RNA: GGGAGUUCUACAGUCCGACGAUCAAGUCUUGGUCAGUAUUUUUCCAGCAUUUAAAUUGAAACGGUCAGUAUCCGACCACUGCCCGGUUAUGCCGUCAAGAAAUAAAAACCGAAUUACAUGCUACAGAUGUCUUUAUUCUCCUUCAACAGAGGAUUGAGCAUCA
B12: ENSG00000198589:be:win_5851|CDS|ENSG00000198589|bound_else_gene|NA|bound_elsewhere_windowed (ssRNA)
RNA: GGGAGUUCUACAGUCCGACGAUCACUCAACUAAUCCAGAAAAUUAUCAACAUUCUCACAGACAAGCAUGGAGCCUGGGGAAAUUCUGCAGUGAGUCGUCCUCUUGAGUUCUGGCGCCUUGACUACUGGGAAGAUGACUUGCGGCAACAGAGGAUUGAGCAUCA
B13: chr19:14961309:14961997:-|three_prime_utr|ENSG00000105143|control|control|control (ssRNA)
RNA: GGGAGUUCUACAGUCCGACGAUCGAUUCACUUACCCACUCACCAACUCAUUCAUUCAUGUCUUUCUGGGAUGAUUUCAUCACUAGUUGACUUCCUUGUUCAUCUGUUCAUUCAUUCAUUCUUCUAUGCAUUGGUUAGUUCAUGCAACAGAGGAUUGAGCAUCA
B14: chr15:60347444:60347559:-|3pUTR|ENSG00000182718|msi1_unk|total|mutant (ssRNA)
RNA: GGGAGUUCUACAGUCCGACGAUCUAACAGUCCCCGUGGCCAUCCCUGUGAGGGUGACGUCCGCAUUACCCCCAACCUCAUUUCCGUUGCCUAAGCAUUGCCUGGCCUUCCUGUCCCGUCUCUCCUGUAAGCCAAAGAAAUGAACAACAGAGGAUUGAGCAUCA
B15: chr16:5044585:5044836:-|CDS|ENSG00000153446|control|control|control (ssRNA)
RNA: GGGAGUUCUACAGUCCGACGAUCGAGUAGCUGGGACUACAGGAGCGUGCCACCAUACCUGGCUAAUUUUUAUAUUUUUUUAGUAGAGACAGGGUUUCAUCAUGUUGCUCAUGCUGGUCUCGAACUCCUGAUCUCAAGAGAUCCCAACAGAGGAUUGAGCAUCA
B16: chr5:144162273:144162391:-|CDS|ENSG00000145817|unk|total|mutant (ssRNA)
RNA: GGGAGUUCUACAGUCCGACGAUCCCCACCGGCUGGCAAAAUCCAGUUUGGCUAUGUAUACGGGAUCAGUGCAAUUGGAUGUCCCGGAAUGUUUUGUUUAUUAAACUUAAUGAGUAUGACAGGUGUUUCAUUUGGUUGUGUGGCCAACAGAGGAUUGAGCAUCA
B17: chr5:72990507:72990614:+|CDS|ENSG00000157107|unk|FALSE|unique (ssRNA)
RNA: GGGAGUUCUACAGUCCGACGAUCGUAUGGGAUGUAUUCAAAACAUCUACAGAGAAAUUAGCAAAUUGUCACUUGGAUCUUGUUAGAAAAUUACAAGAAUUAAUAAAGGAAGUUCAGAAGUAUGGAGAAGAACAAGUAAAGUCUCAACAGAGGAUUGAGCAUCA
B18: chr4:185586528:185586629:-|3pUTR|ENSG00000154556|msi1|FALSE|unique (ssRNA)
RNA: GGGAGUUCUACAGUCCGACGAUCAUCCAUAUGAUAUGUUGUACAUUUUAUGGAAAUGUAAUAGAAUCUCACACAUUAUUUUAUAGAAAUAGAGUACAGAAGCAUCACAAGUAUUAAAGUUGGUUUUAGCAAGGAUUAGGAUUACAACAGAGGAUUGAGCAUCA
B19: chr2:11642538:11642650:+|3pUTR|ENSG00000196208|unk|total|mutant (ssRNA)
RNA: GGGAGUUCUACAGUCCGACGAUCCGAAGAGUUGAUGUCAAUCUUUUUUUCCUAAGAAAAAAAGUCCGCGAGUAUUAAAUAUUCCGAUCAAUGUUUAUAAAAUGAUUACUUUGUAUAUCUCAUUAUUCCUAUUUUGGAAUAAAACAACAGAGGAUUGAGCAUCA
B20: chr3:11557766:11557867:-|3pUTR|ENSG00000144560|msi1|total|mutant (ssRNA)
RNA: GGGAGUUCUACAGUCCGACGAUCCUGGACUGCAGACUCUACCAAUCACGGGCAUUUUAUCUUCUCUGAACACUGCAGUUUGUCCGACCCGAGCUGAGGUUGGAGGAUUCCACCGUGCUUUAAACGUGAUGCAUGUUUUAAUGGCAACAGAGGAUUGAGCAUCA
B21: chr15:60490033:60490134:-|3pUTR|ENSG00000069667|unk|FALSE|unique (ssRNA)
RNA: GGGAGUUCUACAGUCCGACGAUCUGCUGGAUUUGGGACAUGCUUUUCUCUUUAAAUACAUAAUAUCAUUAUAUAAAUUAUUCUAGAGUGUAUUUAAUUAGGAUAAAAUUACUUCCUUAGUAUGGAUAUUUGACAUCUAUAGGGCAACAGAGGAUUGAGCAUCA
B22: ENSG00000136451:be:win_3251|3pUTR|ENSG00000136451|bound_else_gene|NA|bound_elsewhere_windowed (ssRNA)
RNA: GGGAGUUCUACAGUCCGACGAUCCUUAGUGUAAAAUAAUUUUAUAAAUGAUCUUUUGUACUUUAGGACAUUAAAUUGUACAACUUUUGUAUAUAUAAAAGCUUAGGAACUUUCUGUUUAGCAGGAAGGCAACACAUUCCUACACAACAGAGGAUUGAGCAUCA
B23: ENSG00000136451:be:win_3101|3pUTR|ENSG00000136451|bound_else_gene|NA|bound_elsewhere_windowed (ssRNA)
RNA: GGGAGUUCUACAGUCCGACGAUCUUCCAUUUAUACCCUACUGUGUCAGUUCAAGCAUCAAAAUACCUUGCAUCUGAGACAGACUUCCUACAUCAGGGACAGGUAUCUGUGUGUCAUUAUACAAAACAGUUCUAGGGGGUUGAACAACAGAGGAUUGAGCAUCA
B24: ENSG00000136451:be:win_3151|3pUTR|ENSG00000136451|bound_else_gene|NA|bound_elsewhere_windowed (ssRNA)
RNA: GGGAGUUCUACAGUCCGACGAUCUGAGACAGACUUCCUACAUCAGGGACAGGUAUCUGUGUGUCAUUAUACAAAACAGUUCUAGGGGGUUGAACUACAUAGUAAAAAAAUAAAAUAAAUAGUACUUAGUGUAAAAUAAUUUUACAACAGAGGAUUGAGCAUCA
B25: chr17:57972098:57972209:-|3pUTR|ENSG00000136451|unk|FALSE|bound_elsewhere (ssRNA)
RNA: GGGAGUUCUACAGUCCGACGAUCCUAGAAUGUGGUUGUCAGAACCCUGAAAGUAUUAGUUCUAAAAAAAAAAAGAUAUAUACUAGAAGUAAUUGUUUUAUCAAUUCAUUGUAUAAUAAACAGGAGUGAGACUUCAUUGUAUGACAACAGAGGAUUGAGCAUCA
B26: ENSG00000136451:be:win_3201|3pUTR|ENSG00000136451|bound_else_gene|NA|bound_elsewhere_windowed (ssRNA)
RNA: GGGAGUUCUACAGUCCGACGAUCAACAGUUCUAGGGGGUUGAACUACAUAGUAAAAAAAUAAAAUAAAUAGUACUUAGUGUAAAAUAAUUUUAUAAAUGAUCUUUUGUACUUUAGGACAUUAAAUUGUACAACUUUUGUAUAUCAACAGAGGAUUGAGCAUCA

The target of this assay is T1, UNK ZnF1-6 (called full-length). Briefly: nsRBNS (natural sequence RNA bind-n-seq); RBNS binding buffer (assumed for nsRBNS): 25 mM Tris pH 7.5, 150 mM KCl, 3 mM MgCl2, 0.01% Triton X-100, 500 ug/ml BSA, 20 U/ml SUPERase-In, 4 C; UNK is unkempt and MSI1 is Musashi-1; names of the RNAs are library labels; protein concentration not given here; high values mean tight binding.
With B1, the binding signal stood at 0.526 enrichment R.

As for B2, the binding signal stood at 1.05 enrichment R. As for B3, the binding signal worked out at 0.535 enrichment R. For B4 the value was 2.3 enrichment R; for B5, 0.862 enrichment R; for B6, 8.44 enrichment R. For B7 the value was 0.486 enrichment R; for B8, 0.392 enrichment R; for B9, 0.701 enrichment R.

B10 had a binding signal of 0.421 enrichment R. As for B11, the figure is 0.271 enrichment R; as for B12, 0.85 enrichment R. The molecule B13 had a binding signal of 0.569 enrichment R.

On to B14, for which the binding signal came to 0.662 enrichment R. B15 came in with a binding signal of 2.13 enrichment R. Take B16: the binding signal was found to be 0.596 enrichment R. In turn, B17 yielded a binding signal of 3.86 enrichment R. As to B18, the binding signal was determined as 11.6 enrichment R. On to B19, for which the binding signal is 0.544 enrichment R. For B20, the binding signal was found to be 0.682 enrichment R. As for B21, the figure is 4.69 enrichment R; as for B22, 6.05 enrichment R.

As for B23, the binding signal is 0.463 enrichment R. On to B24, for which the binding signal is 44 enrichment R. Turning to B25, the binding signal is 4.83 enrichment R. The molecule B26 had a binding signal of 96.7 enrichment R.
